Tests used:
Settings in all cases: Compound Concentration (nM):1000
INSRR = test system: INSRR
INSR = test system: INSR
IRAK1 = test system: IRAK1
IRAK3 = test system: IRAK3
IRAK4 = test system: IRAK4
ITK = test system: ITK
[1] = test system: JAK1(JH1domain-catalytic)
[2] = test system: JAK1(JH2domain-pseudokinase)
[3] = test system: JAK2(JH1domain-catalytic)
[4] = test system: JAK3(JH1domain-catalytic)
JNK1 = test system: T1, JNK1
T1 construct: gene MAPK8

JNK2 = test system: T2, JNK2
T2 construct: gene MAPK9

JNK3 = test system: T3, JNK3
T3 construct: gene MAPK10

KIT(A829P) = test system: KIT(A829P)
KIT(D816H) = test system: KIT(D816H)
KIT(D816V) = test system: KIT(D816V)
KIT(L576P) = test system: KIT(L576P)
KIT(V559D) = test system: KIT(V559D)
KIT(V559D,T670I) = test system: KIT(V559D,T670I)
KIT(V559D,V654A) = test system: KIT(V559D,V654A)
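Note: KINOMEscan scanMAX binding as percent activity remaining versus control; lower means stronger binding.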

| Structure (SMILES) | Percent Control (INSRR) [%] | Percent Control (INSR) [%] | Percent Control (IRAK1) [%] | Percent Control (IRAK3) [%] | Percent Control (IRAK4) [%] | Percent Control (ITK) [%] | Percent Control [1] [%] | Percent Control [2] [%] | Percent Control [3] [%] | Percent Control [4] [%] | Percent Control (JNK1) [%] | Percent Control (JNK2) [%] | Percent Control (JNK3) [%] | Percent Control (KIT(A829P)) [%] | Percent Control (KIT(D816H)) [%] | Percent Control (KIT(D816V)) [%] | Percent Control (KIT(L576P)) [%] | Percent Control (KIT(V559D)) [%] | Percent Control (KIT(V559D,T670I)) [%] | Percent Control (KIT(V559D,V654A)) [%] |
| --- | --- | --- | --- | --- | --- | --- | --- | --- | --- | --- | --- | --- | --- | --- | --- | --- | --- | --- | --- | --- |
| COc1cc(N2CCN(C(C)C)CC2)ccc1Nc1nc(Nc2ccc(F)cc2C(=O)NC[C@@H](O)CO)c2cc[nH]c2n1 [GSK1392956A] | 1.4 | 1.1 | 90 | 86 | 89 | 100 | 94 | 89 | 100 | 88 | 0 | 0.1 | 0.1 | 88 | 57 | 100 | 100 | 100 | 96 | 98 |
| COc1cccc(-n2ncc3c(N/N=C/c4ccncc4)ncnc32)c1 [GW784752X] | 100 | 100 | 37 | 0 | 99 | 100 | 100 | 96 | 66 | 83 | 99 | 83 | 96 | 100 | 46 | 100 | 84 | 89 | 38 | 100 |
| COc1cccc(-c2c[nH]c3c(N/N=C/c4ccncc4)ncnc23)c1 [GW814408X] | 100 | 93 | 23 | 76 | 59 | 96 | 75 | 80 | 31 | 18 | 99 | 97 | 90 | 27 | 12 | 9.8 | 2.1 | 1.7 | 12 | 33 |
| Cl.O=C(Nc1ccc(Oc2ccc3[nH]c(NC(=O)c4ccccc4)nc3c2)cc1)Nc1cc(C(F)(F)F)ccc1F [GW709042A] | 100 | 85 | 89 | 100 | 86 | 100 | 99 | 96 | 100 | 77 | 85 | 99 | 100 | 20 | 84 | 79 | 2.9 | 0.8 | 4.9 | 20 |
| NS(=O)(=O)c1ccc(N/N=C2\C(=O)Nc3ccc(C(=O)NCCc4c[nH]cn4)cc32)cc1 [GW300660X] | 100 | 96 | 82 | 100 | 99 | 100 | 100 | 20 | 80 | 64 | 61 | 89 | 96 | 85 | 41 | 94 | 100 | 100 | 100 | 100 |
| O=C(Nc1n[nH]c2nc(-c3ccc(O)cc3)c(Br)cc12)C1CC1 [SB-725317] | 100 | 100 | 56 | 100 | 89 | 100 | 60 | 63 | 24 | 6.9 | 35 | 85 | 80 | 100 | 100 | 94 | 56 | 71 | 100 | 96 |
| COC(=O)Nc1nc2ccc(Oc3ccc(NC(=O)Nc4cc(C(F)(F)F)ccc4F)cc3)cc2s1.Cl [GW693917A] | 100 | 68 | 97 | 100 | 90 | 74 | 71 | 80 | 57 | 61 | 87 | 60 | 79 | 1.9 | 39 | 61 | 0 | 0.2 | 2.5 | 20 |
| COc1cc(C)c(N(C)C(=O)CN(C)C)cc1Nc1nc(Nc2cccc(F)c2C(N)=O)c2cc[nH]c2n1 [GSK2219385] | 2.9 | 4.3 | 95 | 97 | 95 | 99 | 88 | 81 | 100 | 92 | 88 | 74 | 83 | 100 | 60 | 81 | 100 | 100 | 100 | 93 |
| COc1ccc2cc(-c3c(-c4ccncc4)nc(-c4ccc(S(C)(=O)=O)cc4C)n3C)ccc2c1 [SB-633825] | 89 | 100 | 68 | 75 | 81 | 60 | 100 | 75 | 72 | 63 | 73 | 24 | 20 | 52 | 46 | 74 | 77 | 65 | 88 | 89 |
| Cl.O=C(O[C@H]1CN[C@H](C#Cc2cc3ncnc(Nc4ccc5c(cnn5Cc5ccccc5)c4)c3s2)C1)N1CCOCC1 [GSK200398A] | 100 | 77 | 100 | 77 | 96 | 100 | 96 | 91 | 99 | 90 | 90 | 91 | 88 | 100 | 69 | 100 | 100 | 100 | 87 | 100 |
| CC1=C(C(=O)Nc2ccc3[nH]ncc3c2)C(c2ccc3ccccc3c2)CC(=O)N1 (stereo not drawn) [GSK270822A] | 100 | 100 | 72 | 67 | 100 | 75 | 82 | 90 | 9.6 | 3.4 | 78 | 80 | 82 | 55 | 70 | 78 | 71 | 72 | 84 | 98 |
| COc1ccc2[nH]c3c4[nH]c5ccc(OC)cc5c4c4c(c3c2c1)C(=O)NC4=O [GW296115X] | 95 | 66 | 94 | 66 | 76 | 89 | 100 | 39 | 84 | 47 | 82 | 55 | 31 | 15 | 6.6 | 1.7 | 8.2 | 9 | 49 | 66 |
| NS(=O)(=O)c1ccc(N/N=C2\C(=O)Nc3ccc(C(=O)NCc4ccncc4)cc32)cc1 [GW300657X] | 89 | 100 | 71 | 91 | 96 | 99 | 88 | 50 | 64 | 37 | 55 | 40 | 38 | 47 | 14 | 61 | 83 | 87 | 89 | 100 |
| CC(C)COC(=O)c1ccc2c(c1)/C(=C/Nc1ccc(S(N)(=O)=O)cc1)C(=O)N2 [GW416981X] | 100 | 100 | 50 | 100 | 100 | 100 | 100 | 56 | 63 | 14 | 44 | 65 | 71 | 53 | 20 | 22 | 57 | 100 | 100 | 100 |
| CCc1ccc(Oc2nccc(-c3c(-c4ccc(F)cc4)ncn3C3CCNCC3)n2)cc1 [SB-242719] | 100 | 77 | 95 | 95 | 88 | 100 | 95 | 100 | 90 | 100 | 65 | 15 | 17 | 94 | 73 | 100 | 85 | 95 | 94 | 74 |
| CN1CCN(C(=O)c2ccc(NC(=O)Nc3ccc(N(C)c4ccnc(Nc5ccc(CS(C)(=O)=O)cc5)n4)cc3)cc2)CC1.Cl [GW830263A] | 100 | 61 | 58 | 0.1 | 52 | 98 | 76 | 13 | 4.7 | 5.4 | 5.5 | 19 | 8.6 | 0 | 27 | 23 | 0 | 0 | 0.1 | 9.1 |
| CN(C)CCNC(=O)Nc1ccc(N(C)c2ccnc(Nc3ccc(CS(C)(=O)=O)cc3)n2)cc1.Cl [GW830900A] | 99 | 75 | 59 | 31 | 80 | 83 | 100 | 33 | 30 | 40 | 43 | 65 | 55 | 31 | 45 | 52 | 0 | 0 | 14 | 72 |
| Cc1cc(O)cc(C)c1/C=C/c1cncc(C(N)=O)c1 [GW435821X] | 100 | 93 | 100 | 100 | 100 | 94 | 100 | 59 | 92 | 100 | 84 | 100 | 100 | 92 | 65 | 90 | 4.4 | 1 | 100 | 95 |
| NS(=O)(=O)c1ccc(N/N=C2\C(=O)Nc3ccc(Cl)cc32)cc1 [GW280670X] | 100 | 100 | 100 | 100 | 100 | 100 | 100 | 80 | 100 | 100 | 84 | 100 | 100 | 100 | 100 | 100 | 67 | 81 | 100 | 58 |
| O=C1Nc2ccc(C(=O)c3ccco3)cc2C1=Cc1cc(Cl)c(O)c(Cl)c1 [GW406108X] | 100 | 91 | 86 | 100 | 64 | 100 | 100 | 7.3 | 47 | 2.1 | 64 | 70 | 64 | 83 | 69 | 81 | 38 | 52 | 78 | 100 |
| C/C(Nc1ccc(S(N)(=O)=O)cc1)=C1/C(=O)Nc2ccccc21 [GW335962X] | 100 | 66 | 82 | 88 | 91 | 100 | 100 | 61 | 73 | 52 | 32 | 31 | 30 | 76 | 73 | 92 | 90 | 100 | 80 | 87 |
